From PubChem BioAssay AID1508637 (National Center for Advancing Translational Sciences (NCATS), 2021)
Inconclusive results are not listed. Active and inactive are the calls of the source. The call rests on the fitted dose curve; in most records, active means well fitted inhibition curve with a large enough effect; inconclusive means small, poorly fitted or top-dose-only effect; inactive means flat fitted curve, though single readings scatter. Starred links: 1 amine or outer side, 2 acyl side, 3 side chain; linkers in the order of their positions; H or OH if unused. Positions of bridges follow the written chain, without caps; N, C: chain ends. Non-standard residues stand in square brackets, D forms with d. Residues, ends and D or L forms follow the SMILES beside them. Chains are numbered I, II in the order given. ξ: configuration not given here. *: point of attachment. Actinocin(9to1) = Cc1c2oc3c(C)ccc(C(=O)[*:1])c3nc-2c(C(=O)[*:2])c(N)c1=O; ξNMeV = CNC(C(=O)O)C(C)C; Cbz = O=C(OCc1ccccc1)*; Nva = CCC[CH](N)C(=O)O; ξV = CC(C)C(N)C(=O)O; Sar = CNCC(=O)O

Test: qHTS for characterization and localization of zebrafish homologs of the human ABCB1 multidrug transporter: empty vector transfected cells
Settings: empty vector transfected control cells, CellTiter-Glo luminescence viability, 72 h; series mostly up to 46.1 µM
Source text: The zebrafish has emerged as a potential model to study the blood-brain barrier (BBB) given its similarities with mammalian systems. However, little information has been available with regard to homologous ATP-binding cassette transporters expressed at the zebrafish BBB. Two transporters that are highly expressed at the human BBB are P-glycoprotein (P-gp, encoded by the ABCB1 gene) and ABCG2 (encoded by the ABCG2 gene). In this study, we focus on characterization of P-gp homologs in the zebrafish, which has two genes that are homologous to human ABCB1 - abcb4 and abcb5. We generated stably-transfected cell lines to determine their substrate specificities. […] Zebrafish abcb4 also colocalized with claudin 5 expression in brain endothelial cells.
A high-throughput screen was performed as previously described on empty vector transfected cells, P-gp-overexpressing MDR-19 cells and cells transfected with full-length zebrafish abcb4 (ZF Abcb4) or abcb5 (ZF Abcb5). Briefly, cells were plated into 1536-well plates at a density of 500 cells/well in 5 uL media. P-gp substrate compounds (approximately 90) selected from our previous study were then added at varying concentrations using a 1536-head pin tool (Kalypsis, San Diego, CA) and plates were incubated at 37C in 5% CO2 for 72 h. CellTiter-Glo reagent (Promega) was dispensed into the wells, incubated for 5 min and luminescence was read on a ViewLux instrument (Perkin-Elmer).
Cytotoxic compounds were defined as those that yielded a curve class of -1.1, -1.2, -2.1, -2.2, -2.3, or -2.4, a maximum response of >50% and an AC50 of < 10 uM. All compounds from screening analysis were tested in Vector (empty vector control), MDR-19 (P-gp overexpressing), zebrafish abcb4 (ZF Abcb4) and abcb5 (ZF Abcb5) expression cell lines.
1. Tobie D Lee, Olivia W Lee, Kyle R Brimacombe, Lu Chen, Rajarshi Guha, Sabrina Lusvarghi, Bethilehem G Tebase, Carleen Klumpp-Thomas, Robert W Robey, Suresh V Ambudkar, Min Shen, Michael M Gottesman, Matthew D Hall. A High-Throughput Screen of a Library of Therapeutics Identifies Cytotoxic Substrates of P-glycoprotein. Mol Pharmacol. 2019, Nov;96(5):629-640.

Structure (SMILES)	Potency
CN(c1ncccc1CNc1nc(Nc2ccc3c(c2)CC(=O)N3)ncc1C(F)(F)F)S(C)(=O)=O	4180 nM (active)
Cc1ccc(-c2ncn(-c3ccc(Nc4nccc(-c5cccc(N6CCOCC6)c5)n4)cc3)n2)cn1	3320 nM (active)
C=CCn1c(=O)c2cnc(Nc3ccc(N4CCN(C)CC4)cc3)nc2n1-c1cccc(C(C)(C)O)n1	1180 nM (active)
CN(C)C1CCN(C(=O)c2ccc(NC(=O)Nc3ccc(-c4nc(N5CCOCC5)nc(N5CCOCC5)n4)cc3)cc2)CC1	469 nM (active)
COc1cc2c(NC3CCN(C(C)C)CC3)nc(N3CCCN(C)CC3)nc2cc1OCCCN1CCCC1	16600 nM (active)
CC(=O)C1(O)Cc2c(O)c3c(c(O)c2C(OC2CC(N)C(O)C(C)O2)C1)C(=O)c1c(O)cccc1C3=O (stereo not given)	41.8 nM (active)
Cc1cc(Nc2cc(NC(=O)c3c(Cl)cccc3Cl)ccn2)nc(N)n1	4180 nM (active)
C[C@@]12O[C@@H](C[C@]1(O)CO)n1c3ccccc3c3c4c(c5c6ccccc6n2c5c31)CNC4=O	2640 nM (active)
CC1(C)CC[C@]2(C(=O)OC3OC(CO)C(O)C(O)C3O)CC[C@]3(C)C(=CCC4[C@@]5(C)CC[C@H](OC6OC(C(=O)O)C(O)C(O)C6O)C(CO)(CO)C5CC[C@]43C)[C@@H]2C1 (stereo not given in full)	2230 nM (active)
CC[C@@H]1C(=O)N(C)c2cnc(Nc3ccc(C(=O)NC4CCC(N5CCN(CC6CC6)CC5)CC4)cc3OC)nc2N1C(C)C (stereo not given in full)	52.6 nM (active)
C[C@@H]1O[C@@H](O[C@H]2[C@@H](OC(=O)[C@]34CCC(C)(C)CC3C3=CCC5[C@@]6(C)C[C@H](O)[C@H](O[C@@H]7O[C@H](CO)[C@@H](O)[C@H](O)[C@H]7O[C@@H]7OC[C@@H](O)[C@H](O)[C@H]7O)[C@@](C)(C(=O)O)C6CC[C@@]5(C)[C@]3(C)CC4)OC[C@H](O)[C@@H]2O)[C@H](O)[C@H](O)[C@H]1O[C@@H]1OC[C@@H](O)[C@H](O)[C@H]1O (stereo not given in full)	1980 nM (active)
COc1cc2ncn(-c3cc(OCc4ccccc4C(F)(F)F)c(C(N)=O)s3)c2cc1OC	1910 nM (active)
CCCC(C=O)NC(=O)C(CC(C)C)NC(=O)C(CC(C)C)NC(=O)OCc1ccccc1 (stereo not drawn) (Cbz-Leu-Leu-[Nva]-aldehyde; configuration not given here)	1480 nM (active)
Cc1cc(Nc2cc(N3CCN(C)CC3)nc(Sc3ccc(NC(=O)C4CC4)cc3)n2)n[nH]1	6620 nM (active)
CC(C)C[C@@H](C=O)NC(=O)[C@H](CC(C)C)NC(=O)[C@H](CC(C)C)NC(=O)OCc1ccccc1 (Cbz-Leu-Leu-Leu-aldehyde)	1320 nM (active)
CC[C@@H]1C(=O)N(C)c2cnc(Nc3ccc(C(=O)NC4CCN(C)CC4)cc3OC)nc2N1C1CCCC1	46.9 nM (active)
Cc1nc(Nc2n[nH]c3c2CN(C(=O)N[C@H](CN(C)C)c2ccccc2)C3(C)C)c2sccc2n1	41.8 nM (active)
C[C@@H]1O[C@@H](O[C@H]2[C@H](O)[C@@H](O)[C@H](O[C@H]3[C@H](O[C@H]4CC[C@@]5(C)C(=CC[C@@H]6C5CC[C@]5(C)[C@@H]7[C@H](C[C@@H]65)O[C@]5(CC[C@@](C)(CO[C@@H]6O[C@H](CO)[C@@H](O)[C@H](O)[C@H]6O)O5)[C@H]7C)C4)O[C@H](CO)[C@@H](O)[C@@H]3O)O[C@@H]2CO)[C@H](O)[C@H](O)[C@H]1O (stereo not given in full)	353 nM (active)
CCN(CCCO)CCCOc1ccc2c(Nc3cc(CC(=O)Nc4cccc(F)c4)[nH]n3)ncnc2c1	inactive
CCc1c(O)cc(O)c(C(=O)c2ccc(OCCN3CCOCC3)c(OC)c2)c1CC(=O)N(CCOC)CCOC	743 nM (active)

Structure (SMILES)	Potency
Cn1cc(-c2[nH]c3cc(NC(=O)[C@H](N)C4CCCCC4)cc4c3c2C=NNC4=O)cn1	418 nM (active)
NC(=O)Nc1cc(-c2ccc(CN3CCOCC3)c(F)c2)sc1C(=O)N[C@H]1CCCNC1	469 nM (active)
CC(C)C[C@H](NC(=O)[C@H](CCc1ccccc1)NC(=O)CN1CCOCC1)C(=O)N[C@@H](Cc1ccccc1)C(=O)N[C@@H](CC(C)C)C(=O)[C@@]1(C)CO1	46.9 nM (active)
CC[n+]1c(-c2ccccc2)c2cc(N)ccc2c2ccc(N)cc21	332 nM (active)
NC(=O)Nc1cc(-c2cccc(F)c2)sc1C(=O)N[C@H]1CCCNC1	590 nM (active)
C#Cc1cccc(Nc2ncnc3cc(OC)c(OCCCCCCC(=O)NO)cc23)c1	2960 nM (active)
CCC1=CC2CN(C1)Cc1c([nH]c3ccccc13)[C@@](C(=O)OC)(c1cc3c(cc1OC)N(C)[C@H]1[C@@](O)(C(=O)OC)[C@H](OC(C)=O)[C@]4(CC)C=CCN5CC[C@]31[C@@H]54)C2 (stereo not given in full)	105 nM (active)
Cc1c2oc3c(C)ccc(C(=O)N[C@@H]4C(=O)NC(C(C)C)C(=O)N5CCC[C@H]5C(=O)N(C)CC(=O)N(C)C(C(C)C)C(=O)O[C@@H]4C)c3nc-2c(C(=O)N[C@@H]2C(=O)NC(C(C)C)C(=O)N3CCC[C@H]3C(=O)N(C)CC(=O)N(C)C(C(C)C)C(=O)O[C@@H]2C)c(N)c1=O (stereo not given in full) (I: T[ξV]P[Sar][ξNMeV] / II: T[ξV]P[Sar][ξNMeV]; ester I:1-I:C, II:1-II:C; linker I:N-II:N via Actinocin(9to1))	7.4 nM (active)
CC(NCc1ccc2c(c1)nc(NC(=O)c1ccc(-c3cn[nH]c3)s1)n2CC(C)(C)O)C(C)(C)C (stereo not given)	332 nM (active)
CC(=O)O[C@@H]1C[C@H](O)[C@@]23CO[C@@H](O)C1(C)[C@@H]2C[C@@H](O)[C@]1(C)[C@@H]3C(=O)[C@H](OC(C)=O)[C@@]2(C)[C@H](c3ccoc3)C[C@H]3O[C@]321	93.5 nM (active)
CCn1nnc2c(N3CCOCC3)nc(-c3ccc(NC(=O)Nc4ccc(C(=O)N5CCN(C)CC5)cc4)cc3)nc21	332 nM (active)
CC(C)C[C@H](NC(=O)[C@@H](NC(=O)c1cccc(-c2ccccc2)n1)[C@@H](C)O)B(O)O	74.3 nM (active)
COCCn1c2c([n+](Cc3cnccn3)c1C)C(=O)c1ccccc1C2=O	16.6 nM (active)
Cc1ccc(C(=O)N(CCCN)C(c2nc3cc(Cl)ccc3c(=O)n2Cc2ccccc2)C(C)C)cc1 (stereo not given)	1180 nM (active)
N=C(N)c1ccc(OCCCCCOc2ccc(C(=N)N)cc2)cc1	2640 nM (active)
CN(C)CCN(C)C(=O)c1ccc(NC(=O)Nc2ccc(-c3nc(N4CCOCC4)c4ccn(CC(F)(F)F)c4n3)cc2)cc1	264 nM (active)
Cc1cc(N)c2ccccc2[n+]1CCCCCCCCCC[n+]1c(C)cc(N)c2ccccc21	5900 nM (active)
C[C@@H](Oc1cc(-n2cnc3ccc(CN4CCN(C)CC4)cc32)sc1C(N)=O)c1ccccc1C(F)(F)F	37.2 nM (active)
CC(C)(C)c1cnc(CSc2cnc(NC(=O)C3CCNCC3)s2)o1	1080 nM (active)
COc1cccc2c1C(=O)c1c(O)c3c(c(O)c1C2=O)C[C@@](O)(C(=O)CO)C[C@H]3O[C@H]1C[C@H](N)[C@@H](O)[C@H](C)O1	105 nM (active)
